Shown are actives, neighbours in structure and some others; about 3.6% of the full set was active somewhere.
mHTT-CaM PPI inh: mutant huntingtin-calmodulin interaction inhibitors – biochemical, AlphaScreen, primary screen | actives 3.6% (n = 190,000) | P42858 | inhibition, % at 15 µM | AlphaScreen His-mHTT/GST-CaM binding, luminescence;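 also: 0% = both proteins with DMSO and 100% = one protein alone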
Pf apPOL block: Pf-apPOL inhibitors, biochemical, fluorescence; Recombinant Pf-apPOL, molecular beacon fluorescence, 1.5 h; AID 1794808, 2022; inhibition, % at 10 µM; actives 0.25% (n = 210,000); Plasmodium falciparum apicoplast DNA polymerase (apPOL)
The depositor's hits bear a star. Rule as the data show it: active = inhibition above about 50%; inactive = the rest.

What do the screens show for `COc1ccc(C(=O)O)cc1S(=O)(=O)Nc1cc([N+](=O)[O-])ccc1C`?
mHTT-CaM PPI inh: -3.6; Pf apPOL block: 4.5

What do the screens show for `O=C(Nc1cccc(-c2nc3ccccc3[nH]2)c1)c1ccc(Br)o1`?
mHTT-CaM PPI inh: 25.0; Pf apPOL block: 102.4*

Results for COc1ccc(Cl)cc1S(=O)(=O)NCCC1CCN(C(=O)c2ccccc2)CC1 ?
mHTT-CaM PPI inh: 76.7*; Pf apPOL block: -3.1

Results for Cc1ccc([N+](=O)[O-])cc1N=Cc1cc(Br)ccc1O ?
mHTT-CaM PPI inh: 4.0; Pf apPOL block: -1.6

What do the screens show for `O=[N+]([O-])c1ccc(C2Nc3ccc(F)cc3C3C=CCC32)cc1` (stereo not drawn)?
mHTT-CaM PPI inh: 91.1*; Pf apPOL block: -28.9

Results for Cc1ccc(Cl)cc1N1CCN(C(=O)C2CCC2)C(C)C1=O (stereo not drawn) ?
mHTT-CaM PPI inh: 1.3; Pf apPOL block: 3.3

How did Cc1ccc(S(=O)(=O)Nc2cccc3ccc(-n4nc(C)cc4C)nc23)cc1 do in these assays?
mHTT-CaM PPI inh: 0.7; Pf apPOL block: 60.3*

What do the screens show for `CCOC1=NN(c2ccc([N+](=O)[O-])cc2)C(=O)/C1=C/c1ccc(Cl)cc1`?
mHTT-CaM PPI inh: 34.0; Pf apPOL block: -2.4

Results for CC(=O)NC(c1ccc(N(C)C)cc1)c1cc(Cl)c2cccnc2c1O (stereo not drawn) ?
mHTT-CaM PPI inh: 96.0*; Pf apPOL block: -4.7

Results for N#CC1=C(S)NC(O)(c2ccccc2)C([n+]2ccccc2)C1c1ccccc1Br (stereo not drawn) ?
mHTT-CaM PPI inh: 77.0*; Pf apPOL block: -4.2

What do the screens show for `O=S(=O)(Nc1ccc(NS(=O)(=O)c2ccc(F)cc2)cc1)c1ccc(F)cc1`?
mHTT-CaM PPI inh: 4.4; Pf apPOL block: -2.4

Results for O=C(NCC1CCCO1)N1CCC(c2ccn3ncc(C(=O)N4CCCC4)c3c2)CC1 (stereo not drawn) ?
mHTT-CaM PPI inh: -0.4; Pf apPOL block: -2.0

Results for CCN(Cc1cc(-c2ccc(C)cc2C)on1)C(=O)c1ccc(C)cc1 ?
mHTT-CaM PPI inh: -21.8; Pf apPOL block: 1.2

Results for CC(C)NC(=O)CN1C(=O)CCSc2ccccc21 ?
mHTT-CaM PPI inh: -2.2; Pf apPOL block: -2.3

What do the screens show for `COc1ccc2oc(=Nc3ccc(C#N)cc3)c(C(=O)NC(C)=O)cc2c1`?
mHTT-CaM PPI inh: 4.0; Pf apPOL block: -2.3

Results for CCN1CCC2(CC1)N=C(c1ccc(C)cc1)CC(c1cccc(OC)c1O)N2 (stereo not drawn) ?
mHTT-CaM PPI inh: 9.6; Pf apPOL block: -3.4

How did CCCCCCN1C[C@H](O)[C@@H](n2cc(-c3ccc(F)cc3)nn2)C[C@@H]1c1ccccc1 do in these assays?
mHTT-CaM PPI inh: 4.4; Pf apPOL block: -3.6

How did Cn1c(C(=O)NCc2ccco2)cc2c1CCN(Cc1ccccc1)C2 do in these assays?
mHTT-CaM PPI inh: 48.3; Pf apPOL block: -1.3

How did CC(C)CCN1CC(=O)N(Cc2ccccc2)C(c2ccncc2)C1=O (stereo not drawn) do in these assays?
mHTT-CaM PPI inh: -6.7; Pf apPOL block: 0.4

How did c1ccc(CNCCN2CCNCC2)nc1 do in these assays?
mHTT-CaM PPI inh: 100.2*; Pf apPOL block: -1.8

What do the screens show for `CCN(CCCNC(=O)c1cn(CCOC)c(=O)c2c1c1ccccc1n2C)c1cccc(C)c1`?
mHTT-CaM PPI inh: -1.0; Pf apPOL block: -7.3

Results for CC1CCCN(S(=O)(=O)c2ccc(C(=O)Nc3nc(-c4ccccn4)cs3)cc2)C1 (stereo not drawn) ?
mHTT-CaM PPI inh: 100.0*; Pf apPOL block: -0.8

What do the screens show for `O=C(NCCCN1CCOCC1)c1cc2nc(-c3ccco3)cc(C(F)(F)Cl)n2n1`?
mHTT-CaM PPI inh: 13.0; Pf apPOL block: -2.2

How did CC(=O)NCc1csc(C2CCCN(C(=O)C3CCCCC3)C2)n1 (stereo not drawn) do in these assays?
mHTT-CaM PPI inh: -4.3; Pf apPOL block: -2.5

What do the screens show for `Cc1cccc(OCC(=O)N2CCC(c3cnn(-c4ccccc4)c3)CC2)c1`?
mHTT-CaM PPI inh: 1.3; Pf apPOL block: -9.8

What do the screens show for `COc1ccc(C(=O)/C=C2/NC(=O)CS2)cc1`?
mHTT-CaM PPI inh: -6.9; Pf apPOL block: 77.1*

Results for Cc1nn(CCCC(=O)Nc2cc(Oc3ccc(F)cc3F)cc([N+](=O)[O-])c2)c(C)c1[N+](=O)[O-] ?
mHTT-CaM PPI inh: 80.0*; Pf apPOL block: -4.9

What do the screens show for `Cn1c(N2CCC(C(=O)Nc3ccc(Cl)cc3)CC2)cc(=O)n(C)c1=O`?
mHTT-CaM PPI inh: 37.8; Pf apPOL block: -1.6

How did COc1ccc(NS(=O)(=O)c2ccc(NS(=O)(=O)c3ccc(NC(C)=O)cc3)cc2)cc1 do in these assays?
mHTT-CaM PPI inh: -0.3; Pf apPOL block: -1.3

Results for O=C(Nc1nc(-c2ccccn2)cs1)c1ccc([N+](=O)[O-])o1 ?
mHTT-CaM PPI inh: 73.7*; Pf apPOL block: -54.8

What do the screens show for `C=CCc1c(C)c(C#N)c2nc3ccccc3n2c1NCCCN(CC)CC`?
mHTT-CaM PPI inh: -6.0; Pf apPOL block: -74.3

Results for O=C1CC(c2ccccc2)CC2=C1C(c1ccc(Cl)cc1)C1=C(N2)c2ccccc2C1=O (stereo not drawn) ?
mHTT-CaM PPI inh: 48.2; Pf apPOL block: -0.9

Compound activity from PubChem BioAssay.
